Assay outcomes from PubChem BioAssay.
KLK7 zymogen act: activators of human kallikrein-7 zymogen. purified proKLK7, EDANS-DABCYL substrate fluorescence; 100% is mature enzyme control, 0% vehicle. activation, % at 7 µM. hit rate 0.9% among 370,000;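 active = activation above the mean of all tested compounds plus 3 SD, computed per campaign excluding outliers beyond control limits, cut at about 13% in these data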
Target sequence (P49862 whole entry, looked up): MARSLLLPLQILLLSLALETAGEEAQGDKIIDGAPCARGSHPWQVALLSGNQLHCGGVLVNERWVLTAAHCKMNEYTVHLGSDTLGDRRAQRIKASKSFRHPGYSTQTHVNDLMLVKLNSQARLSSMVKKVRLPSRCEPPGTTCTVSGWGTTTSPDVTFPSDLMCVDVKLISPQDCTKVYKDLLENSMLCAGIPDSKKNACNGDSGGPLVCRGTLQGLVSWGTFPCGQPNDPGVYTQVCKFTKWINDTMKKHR
MsrA act: bovine methionine sulfoxide reductase A activation; purified bovine MsrA, absorbance read-out; activation, % at 10.6 µM; hit rate 0.3% among 360,000; AID 602163; in the data active = activation above about 7.5%;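 also: 0% = vehicle and 100% = reference activator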
MsrA inh: bovine MsrA inhibition | hit rate 0.75% among 360,000 | inhibition, % at 15.5 µM | purified bovine MsrA, absorbance read-out; in the data active = inhibition above about 4.5%;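 also: 0% = vehicle wells with enzyme and 100% = reference inhibitor wells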
SMARCA2 act: SMARCA2 function activation, primary screen | activation, % at 9.1 µM | AID 652017 | hit rate 1% among 370,000 | MG213 cells, MMTV-luciferase reporter, dexamethasone, overnight; in the data active = activation above about 7.8%;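 also: 0% = vehicle wells and 100% = reference activator wells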
SMARCA2 act conf: confirmation of SMARCA2 (BRM) function activators. shares compounds with SMARCA2 act. hit rate 30% among 3,500. AID 652260. MG213 cells, MMTV-luciferase with dexamethasone, luminescence, overnight; MG213 cells expressing E1A, Rb sequestered; DMSO wells 0%, reference activator 100%. activation, % at 9.1 µM;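 active = activation above its plate's cutoff, the mean activation of tested wells plus 3 SD, cut at about 7.9% in these data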
VP16 Luc act: GAL4-VP16 reporter activation counter-screen; hit rate 41% among 3,500; shares compounds with SMARCA2 act; activation, % at 9.1 µM; HEK293 GAL4-VP16 pG5luc reporter, luciferase luminescence; scaled: DMSO wells 0%, SAHA wells 100%;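 active = activation above the solvent-only control well mean plus 3 SD, averaged across control plates, cut at about 5.2% in these data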
An asterisk follows results filed as active; nt = no result given. This is a sample that favours compounds with a hit; in the whole collection about 2.8% have one here.

SMILES | KLK7 zymogen act | MsrA act | MsrA inh | SMARCA2 act | SMARCA2 act conf | VP16 Luc act
Cn1cnc2c(SCc3ccccc3)ncnc21 | 0 | -3 | 0 | 9.7* | 6 | 5
CCc1cccc(CC)c1NC(=O)C(CC)Sc1nc2ccncc2[nH]1 (stereo not given) | 0 | -5 | 0 | 8.3* | 0 | 1
CNc1cncc(-c2ccccc2NC(C)=O)n1 | 6 | -4 | 2 | -2 | nt | nt
Cc1ccc(/C=C(\NC(=O)c2ccc(C)cc2)c2nc(=S)[nH][nH]2)cc1 | 0 | -6 | 1 | 10* | -1 | 1
OCC1OC(n2cnc3c(SCc4ccccc4)ncnc32)C(O)C1O (stereo not given) | 0 | 0 | 0 | 8.7* | 13* | 1
Cc1nc(CNS(=O)(=O)c2ccc(F)cc2)cs1 | 1 | -3 | 0 | 8.4* | -6 | 0
CCOC(=O)c1ccc(S(=O)(=O)N2CCC(C(=O)N3CCN(c4ccccc4OC)CC3)CC2)cc1 | 0 | 0 | 0 | -3 | nt | nt
CCCc1cc2c(=O)c(-c3ccccn3)c(C)oc2cc1O | -7 | -1 | 2 | -5 | nt | nt
COc1cc(Cl)ccc1OCc1cc(C(=O)N(C)C2CCOC2)no1 (stereo not given) | 0 | 1 | 0 | 8.7* | 5 | 4
CCOC(=O)C(=O)N(C)c1c(CC)nc2c(OCc3ccccc3OC)cccn12 | 0 | -2 | 0 | 1 | nt | nt
C/C(CC(=O)Nc1ccc(F)cc1)=N\NC(=O)c1ccccn1 | -1 | -2 | 0 | 9.2* | -3 | 5
CC1CN(c2oc(-c3cccs3)nc2C#N)CC(C)O1 (stereo not given) | 10 | -3 | 2 | -3 | nt | nt
COc1ccc(-c2csc(-c3cccs3)n2)c(OC)c1 | -17 | -8 | 0 | 11* | 12* | 8.4*
CC(=O)Nc1ccc2ccccc2c1 | nt | -11 | nt | nt | nt | nt
O=C1C(=Cc2cccs2)CCc2ccccc21 | 0 | nt | 2 | 10* | 8.2* | 7.0*
Cc1ccc(CNC(=O)COC(=O)c2ccc(Br)cc2)cc1 | 0 | -1 | 0 | -2 | nt | nt
COCCCNC(=O)c1ccc2c(c1)NC(=O)C(C)(C)O2 | 0 | nt | nt | 2 | nt | nt
O=C(NCC[C@H]1CC[C@@H](NC(=O)C2CCOCC2)[C@@H](CO)O1)Nc1ccc(Cl)cc1 | 1 | nt | 1 | -5 | nt | nt
CC(C)C[C@@H]1COc2cc(N3CCSCC3)ccc2S(=O)(=O)N1 | 0 | -4 | 1 | -4 | nt | nt
CCOC(=O)N1CCN(C(=O)C[C@H]2C[C@@]3(C(=O)OC)C(=C[C@H](COCc4ccccc4)O[C@@H]3C)N(Cc3ccccc3)C2=O)CC1 | 0 | nt | nt | -2 | nt | nt
COCCNc1nc(Oc2ccc(C(N)=O)cc2)c2sccc2n1 | 0 | -5 | 0 | 2 | nt | nt
O=C(NCc1ccc(C(=O)NC2CCCC2)cc1)c1cccc(Br)c1 | 1 | nt | nt | 4 | nt | nt
CN(C)CCNc1ccc(CO)c2oc3ccc(O)cc3c(=O)c12 | 0 | -6 | -1 | 11* | 13* | 4
O=C1CC(=Nc2ccc([N+](=O)[O-])cc2)NN1c1c(Cl)cc(Cl)cc1Cl | 0 | -3 | 2 | -4 | nt | nt
O=C(CSc1nnc(Cc2ccccc2)o1)NCCc1ccccc1 | 0 | 0 | -1 | 8.2* | 6 | -1
SMILES | KLK7 zymogen act | MsrA act | MsrA inh | SMARCA2 act | SMARCA2 act conf | VP16 Luc act
O=C(Nc1cc(Cl)ccc1Oc1ccccc1)c1ccccc1F | 0 | -3 | 0 | 8.9* | -4 | 1
Cn1nnnc1SCC(=O)Nc1nc2c(s1)CCCC2 | 0 | -3 | 0 | 11* | 6 | 9.0*
C[C@H](CO)N1C[C@H](C)[C@@H](CN(C)C(=O)CCC(F)(F)F)OCc2cn(nn2)CCCC1=O | -1 | nt | 0 | 8.4* | 0 | 1
COc1ccc(-c2ccc(C(=O)Nc3cc(OC)c(OC)c(OC)c3)c3occc23)c(C)c1 | 0 | -5 | 3 | -1 | nt | nt
CCOc1cc2c(C)cc(=O)oc2cc1Cl | 1 | -3 | 1 | 9.9* | -1 | -2
Cc1nc(SCc2ccccc2C#N)n[nH]1 | 1 | -3 | -2 | 2 | nt | nt
COc1ccc(C(C)=O)cc1CS(=O)(=O)CC(=O)NCCc1c[nH]c2ccccc12 | 0 | -2 | 0 | 9.0* | 4 | 1
O=C(/C=C/c1cccc(Cl)c1)OCC(=O)c1ccc[nH]1 | 1 | -1 | 1 | 0 | nt | nt
Cc1ccc(C(=O)CSc2nc3ccccc3c(=O)[nH]2)cc1 | 0 | -4 | 0 | 9.6* | -1 | 2
